Several values for one entry are separate records, joined by “and”; a condition that tells them apart may be missing. Equal entries are not always repeated. The campaign covered roughly 34,000 compounds. About 290 (0.85%) showed an effect of 50% or more. The sample holds strong results, similar compounds and a random draw of the others, so the mix is not that of the screen.
Tested on: Plasmodium falciparum
Assay: Plasmodium falciparum sporozoite viability assay
Assay type: functional, organism-based
Design: scale not given: in the data most compounds retested in dose-response had high values

Compound	Percent Effect [%]	Percent Effect (10 mM as filed; unlikely as a test dose)
Fc1cccc(Cc2cncc(C3CCCN3C3CCOCC3)n2)c1 (stereo unspecified)	-10.3	
CCOc1ccc(C#N)cc1NCC(=O)NC(=O)Nc1ccccc1	-20.07	
NC(=O)CN1CCCC(c2ccnc(Nc3ncccn3)c2)C1 (stereo unspecified)		24.34% and 12.28% and 9.246%
COCCN1CCCC1c1ccnc(-c2ccccc2)n1 (stereo unspecified)	6.777	
c1cc(CN2CCCC(c3nnc(-c4cnccn4)o3)C2)ccn1 (stereo unspecified)	8.33	
Cn1ccnc1CN1CCN(Cc2noc(C3CC3)n2)CC1	10.42	
CCOc1ccc(-c2cc(=O)n3c(n2)CCCCC3)cc1	-4.121	
Cc1nn(C)cc1CN1CCC(c2ncc(Cl)cc2S(C)(=O)=O)CC1	3.927	
Cl.c1cnc(N2CCCC(NCc3cccc4c3OCCO4)C2)nc1 (stereo unspecified)	-3.04	
CN(C)c1cc(N2CCN(c3ccccn3)CC2)ncn1	-18.98	
Cn1cnc2c1CCN(Cc1csc(-c3ccsc3)n1)C2		58.75% and 42.56% and 36.07%
Cc1cnc(CCNc2cccc(CC3CCCNC3)n2)s1.Cl (stereo unspecified)	-6.2	
CCc1nc(CN2CCN(CC(O)c3ccccc3)CC2)no1 (stereo unspecified)		4.576% and 5.713% and -3.353%
CC(=O)N1CCCC(Cc2cncc(Br)c2)C1 (stereo unspecified)	6.529	
Cc1nnc2n1CCN(C(=O)c1cc(C)n(-c3ccccc3)c1C)C2		80.6% and 90.57% and 75.3%
OC1CCCOC12CCN(CCCOc1ccccc1F)CC2 (stereo unspecified)	2.153	
CCn1cc(NC(=O)Nc2ccc3c(c2)OCCO3)cn1		64.15% and 57.73% and 68.6%
Cc1cnn(CC2CCCN2C(=O)Cc2c(C)noc2Cl)c1 (stereo unspecified)	8.684	
CCc1nc(CC(=O)N2CCCCC2Cn2cccn2)cs1 (stereo unspecified)	3.352	
Cc1ccncc1CN1CCOCC1c1[nH]ncc1C (stereo unspecified)	-4.491	
CCN1CCCn2c(nc(CNC(=O)c3ccsc3)cc2=O)C1	-13.03	
CN1CCCC1CCn1ccnc1-c1nc(-c2ccccc2)no1 (stereo unspecified)		77.95% and 70.89%
Cc1cccc(NC2CCN(C(=O)Nc3cc(F)cc(F)c3)CC2)n1		-0.7988% and 3.277% and 6.003%

Compound	Percent Effect [%]	Percent Effect (10 mM as filed; unlikely as a test dose)
C[C@H](NS(C)(=O)=O)C(=O)NCc1cc(-c2ccco2)n(CC(F)(F)F)n1	3.472	
CCCn1cc(NC(=O)c2ccc(S(C)(=O)=O)cc2)ccc1=O	-6.389	
CN(Cc1noc(C2CC2)n1)C1CCN(Cc2ccccc2C#N)C1 (stereo unspecified)	5.942	
CCCNC(=O)c1cc(C2CCCN(Cc3ccccn3)C2)no1 (stereo unspecified)	2.586	
CN1CCc2nc3cc(C(=O)NCc4cccs4)ccc3c(=O)n2CC1	0.8687	
COCCN(C(=O)c1cnccn1)c1nc2c(s1)CCc1c-2cnn1C	-10.14	
CC1CCc2nn(CCNC(=O)Cc3ccccc3F)c(=O)cc2C1 (stereo unspecified)		-25.04% and -6.135% and -21.75%
Cc1ccc(S(=O)(=O)NC(=O)c2c(C)noc2C(C)C)cc1C	-15.45	
Cc1cnn(CC2CN(Cc3nc4ccccc4s3)CCO2)c1 (stereo unspecified)		55.85% and 70.99% and 46.92%
Cc1ccc(N2CCCC(NCC3=Cc4ccccc4OC3)C2)nn1 (stereo unspecified)	9.337	
CC(C)CN(C)Cc1nc2c(cnn2C)c(=O)[nH]1	7.587	
CC(O)CN1CCN(Cc2csc(-c3cnn(C)c3)n2)CC1 (stereo unspecified)	8.176	
Cc1cnn(C2CCCN(C(=O)Cc3ccc(C)s3)C2)c1 (stereo unspecified)	7.18	
Cc1nc(N(CCC(N)=O)Cc2ccccc2)c2nc(C)oc2n1	2.982	
c1cnc(-c2nc(CN3CCCC(N4CCCC4)C3)cs2)nc1 (stereo unspecified)	5.451	
Cc1cnn(CCNCc2nnc(C3CC3)o2)c1	9.956	
CN1CCOC(CNC(=O)CCCOc2ccccc2F)C1 (stereo unspecified)		51.69% and 61.26% and 47.35%
Cc1ccc(CN2C[C@@H]3COC[C@H](C(=O)N4CCCCO4)[C@@H]3C2)o1.O=C(O)C(F)(F)F		-11.42% and -12.39% and -13.97%
CN(C)c1cc(C(=O)N2CCN(c3cc(C#N)ccn3)CC2)ccn1	0.09769	
Cn1nc(C2CNCCO2)cc1CCOc1ccc(C(F)(F)F)cc1 (stereo unspecified)	8.847	
CC1CN(c2ccccc2Cl)C(=O)CN1C(=O)c1c[nH]c(=O)c(Cl)c1 (stereo unspecified)	1.644	
Cl.Clc1ccc(-c2ccc(C3CNCCO3)nc2)cc1 (stereo unspecified)		88.25% and 80.55% and 85.69%
Cc1cnccc1CN1Cc2ccccc2O[C@]2(CC[C@H](CO)CC2)C1	13.72	

Compound	Percent Effect [%]	Percent Effect (10 mM as filed; unlikely as a test dose)
CN(C)c1ncc(-c2cncnc2)c(C2CNCCO2)n1.Cl (stereo unspecified)	-2.536	
Cc1cc(C)n(CC2CN(Cc3ccccn3)CCO2)n1 (stereo unspecified)	1.241	
Cc1n[nH]c(C)c1CC(=O)NCc1ccccc1Cl	-5.904	
O=C(CC1CC1)N1CCc2ncc(Cn3cncn3)n2CC1.O=C(O)C(F)(F)F	2.491	
Cc1[nH]/c(=N\C(=O)c2csc(NCC(C)C)n2)sc1C		72.35% and 45.27% and 35.24%
Cn1ccnc1C(=O)N[C@@H]1CN(Cc2ccoc2)[C@@H]2CCCO[C@@H]21.O=C(O)C(F)(F)F	4.904	
CC(C)(C)c1cn2nc(N3CCOC(Cn4cncn4)C3)sc2n1 (stereo unspecified)	8.052	
CC(=O)Nc1nc(C(=O)N2CCCC(n3cncn3)C2)cs1 (stereo unspecified)		82.11% and 81.18% and 79.89%
Cl.Cn1ccnc1CNC(=O)c1cnc(C2CCNCC2)cn1	2.787	
CCn1ccc(C(=O)N2CCOC(c3nc(-c4cccs4)no3)C2)n1 (stereo unspecified)		-10.26% and 14.68% and 1.172%
CC(C)c1n[nH]c(C(=O)Nc2ccnn2C(C)C)c1Br		92.02% and 87.97% and 88.19%
CC(O)CN1CCN(Cc2csc(-c3ncccn3)n2)CC1 (stereo unspecified)		68.95% and 42.73% and 61.03%
CC(=O)N1CCc2ncc(CNC(=O)C3CCC3)n2CC1	-7.632	
CC(=O)NCC(=O)N1CCOC(c2cccc(N)n2)C1 (stereo unspecified)	2.685	
CC(C)c1n[nH]c(C2CN(C(=O)c3cc(C4CC4)on3)CCO2)n1 (stereo unspecified)	-9.758	
CCSCCNC(=O)c1cnc(-c2ccccc2)nc1O	2.095	
CCc1n[nH]c(C2CN(Cc3nnc(C4CC4)o3)CCO2)n1 (stereo unspecified)	4.502	
CN(C)c1ccc(C(=O)N2CCC(c3cc4ncccc4[nH]3)CC2)cc1	-1.989	
Cl.Cn1ncc2c1CCCC2NCc1cc(Br)cs1 (stereo unspecified)		6.252% and 7.152% and 13.18%
CCOCC1CCCN(C(=O)NCc2ccc(-c3ccn[nH]3)cc2)C1 (stereo unspecified)	14.81	
Cc1cccc(NC(=O)[C@@H]2CCCN2Cc2ccc(C#N)cc2F)n1	-15.69	
CCn1cc(NC(=O)NCC(c2ccc(OC)cc2)N(C)C)cn1 (stereo unspecified)		43.93% and 35.12% and 56.29%
CC(C)(C)c1cn2nc(N3CCCC3Cn3cncn3)sc2n1 (stereo unspecified)		-5.183% and 4.187% and 0.2303%

Compound	Percent Effect [%]	Percent Effect (10 mM as filed; unlikely as a test dose)
Cn1cc(N2CCCC(NCc3cccc4c3OCCCO4)C2)cn1 (stereo unspecified)	11.2	
c1ccc(-c2nc(CNC3CCc4ncnn4C3)cs2)cc1 (stereo unspecified)	1.596	
Cc1nc2ccccc2nc1CN1CCOC(Cn2cccn2)C1 (stereo unspecified)	6.321	
Nc1nc2c(c3c1C(=O)NC3=O)CCCC2		-19.96% and -21.28%
Cc1nccc(N2CCCC(C)(C(=O)NC3CCCC3)C2)n1 (stereo unspecified)	2.213	
COc1ccc2c(c1)CN(c1cc(N3CCCC3CO)ncn1)CC2 (stereo unspecified)	-18.73	
Cc1nccn1C1CCCN(C(=O)c2sccc2-n2cnnn2)C1 (stereo unspecified)	-0.2931	
Cc1n[nH]c(C)c1-c1cnc(CC2CCN(C)C2)cn1 (stereo unspecified)	-7.497	
CC(=O)NC1CCCN(C(=O)NCc2cc[nH]n2)C1 (stereo unspecified)	-1.899	
CCn1cnnc1C1CCN(C(=O)CCCOc2ccccc2)CC1		42.92% and 40.5% and 58.13%
O=C(O)C(F)(F)F.O=C(O)C(F)(F)F.c1ccc(NCc2cnc3n2CCN(CC2CCOC2)CC3)nc1 (stereo unspecified)	-7.491	
CS(=O)(=O)NC1CCCN(C(=O)NCc2ccoc2)C1 (stereo unspecified)	4.932	
Cc1sc2c(C3CCNCC3)nc(Nc3cccc(F)c3)n2c1C.Cl		63.64% and 42.54% and 49.37%
COc1cccc(OCC2CCCN(C(=O)c3cnc(C)nc3O)C2)c1 (stereo unspecified)	-6.706	
OC[C@@H]1CCCN1c1ccc(-c2nc(CCc3ccccc3)no2)cn1	-12.02	
CCc1ncnc2c1CCN(S(=O)(=O)c1ccccc1)CC2	11.48	
O=C(c1ccc(-c2cccc3c2CCNC3)o1)N1CCCCC1	-26	
CCCN(C(=O)c1ccncc1)c1nc2c(s1)CCc1c-2cnn1C	11.45	
COCCN1CCC2(CCN(C(=O)c3ccc(F)cc3)CC2)C1=O	6.318	
COCCn1cc(CC(=O)Nc2nc3c(s2)CCC3)c2ccccc21		1.19% and -4.41% and -3.323%
Cc1cc2cc(C(=O)N[C@@H]3CC[C@@H](N4CCNC(=O)C4)[C@@H]3O)ccc2o1	-1.506	
CC(=O)N1CCN(C(=O)Nc2cnc3c(cnn3C(C)C)c2)CC1	25.32	

Source: ChEMBL document CHEMBL3988442, “University of Dundee, Small-Polar-MMV Screening Library” (2021)
